aSyn 5UTR act: Activators via SNCA 5'UTR binding, MLPCN. alpha-synuclein 5'UTR reporter, activators screen. activity score, % (tested at 7.5 µM), hits read low. 300,000 compounds, 7.1% hits. AID 1814; in the data active = activity score below about -60%
Active calls of the source: *. The list is a sample of the results.

SMILES	aSyn 5UTR act
Cc1ccc(C)c(NC(=O)c2cc(-c3cc(C)c(C)cc3O)n[nH]2)c1	-233*
COc1ccc(CCC(=O)Nc2nc3ccccc3[nH]2)cc1	-127*
COc1ccc(O)c(/C=N/NC(=O)c2c(C)nnn2-c2nonc2N)c1	64
[O-]/C(=C(\C(=S)Nc1cccc2ccccc12)[n+]1ccccc1)c1ccc(Cl)s1	-63*
O=[N+]([O-])c1ccc(-c2ccc(/C=N/c3c(-c4ccco4)nc4ccccn34)o2)cc1	-75*
CC(=Nc1ccc(C)c(C)c1)C1=C(O)CSC1=O	-122*
O=C(Nc1ccc(Cl)c([N+](=O)[O-])c1)c1ccc2c(c1)OCCO2	-133*
COc1ccc(-n2nc(C(=O)NCC(=O)N3CCN(c4ccc(F)cc4)CC3)c3ccccc3c2=O)c(OC)c1	-65*
Cc1ccc(O)c(NC(=O)c2noc3c2CCc2ccccc2-3)c1	-122*
CCOC(=O)c1sc(NC(=O)Nc2ccc(Cl)cc2)cc1C	-135*
Cc1cc(Cl)cc2c(N=Nc3ccccc3C(=O)O)c(O)[nH]c12	-68*
COc1cccc(-c2nnc(-c3ccco3)o2)c1	-147*
C/C(CC(C)C)=N\NS(=O)(=O)c1ccc(C)c([N+](=O)[O-])c1	51
CCn1c(C(=O)NC2CCC(C)CC2)cc2sccc21 (configuration not stated)	-87*
C/C(=N\NC(=O)c1cc(O)ccc1O)c1cccc(NC(=O)c2ccc(Cl)cc2)c1	-99*
Nc1cc(Cl)ccc1Oc1ccc2ccccc2c1	-138*
Fc1ccc(/C=N/NC(=S)Nc2cccnc2)cc1F	-86*
CCOC(=O)c1csc(NC(=O)c2cc3ccccc3o2)n1	-125*
Cc1cc(C)c2c(N)c(C(=O)Nc3ccccc3Br)sc2n1	-133*
Cc1ccc(OCCSc2ncnc3nc[nH]c23)cc1	-67*
CCCOc1ccc(C(=O)Nc2cccnc2)cc1	-181*
Cc1ccccc1NC(=S)c1nc2ccccc2[nH]1	-145*
CC(C)Oc1ccccc1C1CC(=O)Nc2cc3c(cc21)OCO3 (configuration not stated)	91
O=C(O)CCC(=O)Nc1cccc2cccnc12	-114*
Nc1ccc(C(=O)OCC(=O)N2CCOCC2)cc1[N+](=O)[O-]	-71*
SMILES	aSyn 5UTR act
S=C1c2ccccc2CN1c1ccccc1	-64*
O=c1cc(-c2cccc(F)c2)[nH]c2ccccc12	87
CCCc1cc(C(=O)Nc2ccc(C)cc2)no1	-104*
Nc1nc(SCc2ccccc2)[nH]c(=O)c1-c1ccccc1	-99*
CCOC(=O)c1ccc2[nH]c3ccccc3c2c1	-133*
CCCCCc1ccc(-c2ccc(/C=C/C(=O)O)cc2)nc1	79
CCOC(=O)c1ccc(NC(=O)c2nn(C)cc2Br)cc1	-204*
CCc1ccc(OCc2ccc(C(=O)O)o2)cc1	-145*
CCCCCCCn1c(NC(=O)CC)nc2ccccc21	68
CC1(C)Cc2c(sc(NC(=O)c3ccc(Br)o3)c2C#N)CO1	-91*
CCCCCCSc1ccc(-c2nc3ccccn3c2NCCCC)cc1	-113*
O=[N+]([O-])c1cccnc1NCCNc1ncc(C(F)(F)F)cc1Cl	-178*
CC(=O)c1c(C)[nH]c(C(=O)NCCc2c[nH]c3ccccc23)c1C	-89*
CC1CCc2c(C(=O)Nc3ccccn3)csc2C1 (configuration not stated)	-116*
COc1ccc2nc(N3CCCC(C(=O)NCCc4ccc(OC)c(OC)c4)C3)sc2c1 (configuration not stated)	-87*
CC(=O)Oc1ccc2c(=O)c(-c3ccccc3)coc2c1	-146*
O=C(CS(=O)(=O)c1ccccc1)c1ccc2c(c1)OCCO2	-132*
Cc1cccc(NCc2ccc(N(C)C)cc2)n1	-72*
C/C(=N\Nc1nccnc1Cl)c1ccc(F)cc1	-104*
CCCn1nnc(NC(=O)c2ccc(OC)cc2)n1	-121*
CC1CCN(C(=O)c2cc3c(=O)n4ccccc4nc3s2)CC1	-78*
O=C(Nc1ccc(OCC(F)(F)C(F)F)c(C(F)(F)F)c1)c1ccccc1	-101*
Cc1ccc(NC(=O)Nc2nnc(-c3ccccc3)o2)cc1	-75*
Cc1cccc(NC(=O)c2cnn(-c3ccccc3)c2C)c1C	-129*
COc1ccc(/C(N)=N/OC(=O)C2CCCCC2)cc1OC	-86*
SMILES	aSyn 5UTR act
CCc1ccc(N=C2N=C(N)c3ccccc32)cc1	-98*
CC(C)(C)NC(=O)CN(C(=O)CNS(=O)(=O)c1ccccc1)c1ccc2c(c1)OCCO2	-86*
CCc1ccc(-c2ccc(C(=O)O)cc2)nc1	-126*
O=C(Nc1nnc(C2CC2)s1)C1Cc2ccccc2CN1S(=O)(=O)c1cccs1 (configuration not stated)	-66*
CC(C)c1ccc(CNc2ccc([N+](=O)[O-])cn2)cc1	-78*
Cc1ccccc1NC(=O)/C=C/c1cccs1	-119*
CCN(CC(=O)NCc1ccc(F)cc1)C(=O)/C=C/c1ccc(OC)c(S(=O)(=O)NC(C)C)c1	63
Nc1ccc2nc(-c3ccccc3)cnc2c1	-76*
Nc1cc2ccncc2c2ccccc12	-71*
Cc1ccc(-c2nnc(-c3cccc(NC(=O)c4cccs4)c3)o2)cc1	-94*
O=C(NC1CCCC1)c1cc(-c2cccs2)on1	-343*
COc1cccc(N2CCN(c3ncccn3)CC2)c1	-104*
O=C(NCCc1c[nH]c2ccccc12)c1cccnc1	-67*
CCc1ccc2nc3sc(C(=O)O)cc3cc2c1	-81*
COc1ccc(NC2=C(Cl)C(=O)N(CCc3ccccc3)C2=O)c(OC)c1	-177*
c1ccc(C2=Nc3ccccc3SC2c2nc3ccccc3[nH]2)cc1 (configuration not stated)	-250*
N#C/C(=C\Nc1ccc2c(c1)OCCO2)c1nc2ccccc2[nH]1	-65*
COc1ccc(Cl)cc1C(=O)O/N=C(\N)c1ccc(Cl)cc1	-267*
COc1cc(C(=O)Nc2ccc3c(c2)nc(C)n3C)cc(OC)c1OC	-92*
COc1ccc(N/C=C/C(=O)c2cc(OC)c(OC)c(OC)c2)cc1	60
Cc1cc[n+](C2=C([O-])c3ccccc3C(=O)/C2=N\S(=O)(=O)c2cccs2)cc1C	74
c1ccc2[nH]c(NN=C3CCCCCC3)nc2c1	-114*
Cc1ccc2nc(-c3sc4nc(C)cc(C)c4c3N)[nH]c2c1	-63*
Cc1ccc(C(=O)/C=C\Nc2ccc(C)c(C)c2)cc1	-195*
CC(=O)c1sc(NC(=O)C2COc3ccccc3O2)nc1C (configuration not stated)	62
SMILES	aSyn 5UTR act
O=C(CSc1ccccc1)Nc1ccc2c(c1)OCCO2	-63*
COc1cc(/C=C2\Oc3cc(O)ccc3C2=O)ccc1O	-194*
O=S(=O)(Cc1nc2ccccc2s1)c1ccccc1	-69*
COc1ccc(CNc2nc3nc(C)c(Cl)c(C)n3n2)cc1	-65*
Cc1ccc(NC(=O)c2ccc3nc[nH]c3c2)nc1	-96*
COC(=O)c1ccc(/C=N\N2CCN(c3ccccc3)CC2)cc1	-127*
COC(=O)c1cc(=O)n(Cc2ccc3c(c2)OCO3)c(=Nc2ccc(F)c(Cl)c2)s1	-66*
COc1ccc(-c2ccc(-c3noc(C)n3)c(OC)n2)cc1	-146*

Screening results as filed in PubChem.
